Compounds with a hit are over-represented: about 19% of the library has one in this group of screens.
DT40 TDP1 CPT: qHTS for Inhibitors of human tyrosyl-DNA phosphodiesterase 1 (TDP1): qHTS in cells in presence of CPT | 12% of 420,000 active | AID 686979, 2013 | chicken DT40 Tdp1-/-;hTDP1 cells + 20 nM CPT, ATP luminescence, 48 h | Potency, µM (doses to about 46.2 µM), inactives show at the top dose activity change, negative = growth inhibition, actives largely listed as inhibitors; further: potency means the concentration at half of the fitted maximal effect; on the % scale 0 is the no-effect control and ±100 the full control effect; nearly all actives have a fitted effect of over 55% in size
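Chicken DT40 Tdp1-/- cells stably complemented with human TDP1 were seeded at 400 cells/well in medium containing 20 nM camptothecin, exposed to pin-transferred compounds, and grown at 37 °C for at least 48 hr. Viability was read as ATP luminescence.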
MCF10A rereplic: A quantitative high throughput screen for small molecules that induce DNA re-replication in MCF 10a normal breast cells. Potency, µM (doses to about 46.1 µM), for the others: at the top dose activity, positive = re-replication, hits mostly activators. MCF 10A DNA re-replication, Hoechst nuclear intensity, 48 h. AID 624296, 2012. 2.9% of 350,000 active; further: potency means the concentration at half of the fitted maximal effect; % of control where 0% means no effect; nearly all actives have a fitted effect of over 50% in size
SW480 rerep: A quantitative high throughput screen for small molecules that induce DNA re-replication in SW480 colon adenocarcinoma cells; SW480 DNA re-replication, Hoechst DNA content imaging, 48 h; Potency, µM (top dose mostly 46.1 µM), for inactives: at the top dose re-replication activation, hits mostly activators; 1.8% of 340,000 active; further: potency means the concentration at half of the fitted maximal effect; % of control where 0% means no effect; nearly all actives have a fitted effect of over 55% in size
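Image-based DNA-content assay: after two days of treatment, nuclei were labelled with the DNA dye Hoechst and imaged, and hits were compounds raising the count of nuclei showing high fluorescence intensity.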
DT40 TDP1 no CPT: qHTS for Inhibitors of human tyrosyl-DNA phosphodiesterase 1 (TDP1): qHTS in cells in absence of CPT | DT40 Tdp1-/- hTDP1 cells, no CPT, ATP luminescence, 48 h | Potency, µM (series often up to 46.2 µM), for inactives: at the highest dose activity change, negative = growth inhibition, most hits filed as inhibitors | 15% of 420,000 active | AID 686978, 2013; further: potency means the concentration at half of the fitted maximal effect; on the % scale 0 is the no-effect control and ±100 the full control effect; nearly all actives have a fitted effect of over 55% in size
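Chicken DT40 Tdp1-/- cells complemented with human TDP1, screened without camptothecin (DMSO vehicle only), 400 cells/well. Compounds pin-transferred, cells incubated at 37 °C for at least 48 hr. Growth read as ATP-dependent luminescence (CellTiter-Glo, 30 min at RT).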
BCR signal inh: qHTS Assay to Find Inhibitors of Chronic Active B-Cell Receptor Signaling. ABC-DLBCL IkBa-CBG/CBR reporter, luminescence ratio, 4 h. Potency, µM (titrated, usually from 46.1 µM), for the others: at the highest dose activity change, negative = inhibition, actives largely listed as inhibitors. 0.05% of 340,000 active. AID 493014, 2011; active means well fitted inhibition curve with a large enough effect in the signal ratio, with a control signal flat, not every such curve was filed as active; inconclusive means small, poorly fitted or top-dose-only effect, or effect the other way, or a change in a side signal; the % refers to the signal ratio;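 further: potency means the concentration at half of the fitted maximal effect; plate controls were basal doxycycline-induced cells for no effect and cells given 10 µM MG132 for full effect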
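TMD8 ABC-DLBCL cells carrying doxycycline-inducible green luciferase fused to IkappaBalpha plus unfused red luciferase were exposed to compounds (up to 46 uM) for 4 hrs at 37C. Activity came from the overlap-corrected green/red luminescence ratio.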
IL-1B inflam inh: qHTS for Inhibitors of Inflammasome Signaling: IL-1-beta AlphaLISA Primary Screen | THP-1 LPS/ATP IL-1B secretion, AlphaLISA, 16 h; stronger effect = lower value | activity change, % at 57.5 µM | 4.7% of 360,000 active | AID 743279, 2014; in the data active means activity change below about -50%; inconclusive means mostly about -30% to -49%; further: on the % scale 0 is the no-effect control and ±100 the full control effect
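Secreted IL-1B measured by AlphaLISA bead assay after 16 h compound exposure of THP-1 cells; compounds (final up to 57.5 uM) added 1 h before LPS (250 ng/mL) and ATP (1.25 mM) stimulation; lower signal means less secretion.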
Numbers without * were called inactive; u = inconclusive; x = no result given; ! = a repeat was not active. Unless noted, the call rests on the fitted dose curve; in most records, active means well fitted curve in the direction sought with a large enough effect; inconclusive means small, poorly fitted or top-dose-only effect, or another doubt; inactive means no such curve, though single readings can be large; an effect the other way counts as inactive or inconclusive.

SMILES | DT40 TDP1 CPT | MCF10A rereplic | SW480 rerep | DT40 TDP1 no CPT | BCR signal inh | IL-1B inflam inh
Cc1ccc(C)c(C(=O)OCC(=O)Nc2ccc(N3CCOCC3)cc2)c1 | 3% | 3% | -9% | -13% | -1% | -13
COc1ccc(-c2noc(CN(C(=O)COc3cc(C)c(Br)c(C)c3)C(C)C)n2)cc1 | 18µM* | x | x | 23µM* | x | x
CCc1ccc(S(=O)(=O)Nc2cccc(-c3ccc4nncn4n3)c2)s1 | u | u | u | 15µM* | -8% | 27
Cc1cccc(NC(=O)c2oc3ccc(S(=O)(=O)N4CCC5(CC4)OCCO5)cc3c2C)c1C | 16µM* | x | x | 18µM* | -31% | x
CC(=O)c1cc(-c2ccccc2)n(CCC(=O)Nc2cc(C)cc(C)c2)c1C | u | x | x | u | -5% | x
O=C(c1ccc2c(=O)n(Cc3ccc4c(c3)OCO4)c(=S)[nH]c2c1)N1CCCCC1 | u | -3% | -9% | u | 3% | 12
Cc1ccc(C(=O)NS(=O)(=O)c2ccc(C)cc2)cc1 | -16% | 3% | -9% | -1% | -5% | 14
CNc1c2cccc(C)c2nc2c(C(=O)NCCN(C)C)cccc12 | 0.18µM* | -11% | u | 0.18µM* | x | -117*
COc1ccc(S(=O)(=O)N2CCC(C(=O)NCc3cccnc3)CC2)cc1OC | 10% | -3% | -9% | -8% | 0% | 4
COc1ccc2cc(C(=O)C3CCCN(Cc4cccc(C)n4)C3)ccc2c1 (stereo not drawn) | 2.6µM* | u | u | 8.2µM* | u | -109*
Cn1cccc1C1CCCN1CC(=O)Nc1ccc(F)c(F)c1F (stereo not drawn) | u | -1% | 8% | -21% | 1% | -19
C=CCNC(=O)c1ccc(NC(=O)CC2SC(N3CCCC3)=NC2=O)cc1 (stereo not drawn) | 8% | 1% | -5% | -1% | -4% | 16
COc1cc(-c2nc(-c3cccc(Cl)c3)c(-c3ccccc3)[nH]2)cc(OC)c1OC | 18µM* | x | x | 16µM* | x | x
O=C(COc1ccc(F)cc1)OCc1cc(=O)n2nc(C3CCCCC3)sc2n1 | -21% | x | x | -27% | x | x
CCn1c(=O)n(CC2CCC(C(=O)NC(C)C)CC2)c(=O)c2sccc21 (stereo not drawn) | -3% | x | x | -4% | x | x
Cc1ccc(NCc2cccn2-c2nnc(N3CCC(C(=O)NCCc4ccc(Cl)cc4)CC3)s2)cc1 | u | x | x | 13µM* | x | x
Cc1ccc(C)c(NC(=O)CCCN2C(=O)C(c3ccccc3)Oc3cccnc32)c1 (stereo not drawn) | 18µM* | x | x | 23µM* | x | x
COc1ccc(CCC(=O)NCc2ccc3c(c2)CCN3C(=O)c2ccc(Cl)cc2)cc1 | -7% | x | x | u | 0% | x
O=C(NCc1cccnc1)/C(=C/c1ccc([N+](=O)[O-])cc1)NC(=O)c1ccccc1 | -14% | -42% | -9% | -8% | -1% | 10
CCOc1ccc(C2Nc3ccccc3-c3nnc(SCc4ccccc4)nc3O2)cc1OC (stereo not drawn) | 18µM* | x | x | u | x | x
CCOC(=O)C1(C(N)=O)OC1(c1ccc(Cl)cc1)c1ccccc1Cl (stereo not drawn) | 3% | 1% | 0% | -16% | x | 8
Cc1ccccc1NC(=O)c1nc(S(C)(=O)=O)ncc1Cl | 2.3µM* | u | u | 2.3µM* | u | -98*
CCc1nc2ccc(C(=O)NCc3ccc(OC)cc3)cn2c1N(C)CCC(C)C | u | x | x | 23µM* | x | u
CC1(C)C(=O)NC2=C1C(=O)C(=O)c1ccccc12 | 1.3µM* | x | x | 0.94µM* | x | x
COCCN1Cc2cc3cc(C)ccc3nc2SC1=Nc1cccc(OC)c1 | u | u | 68% | 0% | 7% | -3
SMILES | DT40 TDP1 CPT | MCF10A rereplic | SW480 rerep | DT40 TDP1 no CPT | BCR signal inh | IL-1B inflam inh
COc1ccc(/C=N/NC(=O)c2c(Br)cnn2C)c2ccccc12 | -18% | u | 0% | -20% | -13% | 14
O=C(Nc1cccnc1)c1ccc(COc2ccccc2Cl)o1 | 18µM* | 26% | 0% | 21µM* | -19% | -8
COc1ccc(-n2c(=O)c(-c3cc(F)cc(F)c3)nc3cnc(N(C)C)nc32)cc1 | 1% | x | x | -1% | x | x
CC(=O)c1ccc2noc(-c3ccc(F)cc3)c2c1 | -3% | -23% | -5% | u | -1% | u
CCOC(=O)C1=C(COc2ccc(F)cc2Cl)NC(=O)NC1c1cc(C)ccc1C (stereo not drawn) | u | 8% | 1% | 21µM* | 0% | 7
O=C(NC1CCCC1)c1ccc(CSc2nc3cccnc3n2Cc2cccc(F)c2)cc1 | u | x | x | 15µM* | x | x
CC(O)CNc1nc2c(c(=O)n(C)c(=O)n2C)n1Cc1cccc(C(F)(F)F)c1 (stereo not drawn) | u | 1% | -8% | 26µM* | 1% | 13
Cc1ccc(S(=O)(=O)N2CCC(=O)N(C(COCc3cccc(C)c3)C(C)C)CC2)cc1 (stereo not drawn) | u | 10% | u | u | -3% | 11
COc1ccc(CC(=O)Nc2nc(OCC(F)(F)F)cnc2-c2ccc(Cl)cc2Cl)cc1 | u | x | x | u | x | -2
O=C(NCc1ccccc1)c1cccc(NC(=O)C2CCC2)c1 | 0% | u | -4% | -13% | x | 7
O=C(N/N=C/c1ccc(O)c(O)c1)c1ccc(CSc2cccc3cccnc23)cc1 | u | u | -2% | 8.2µM* | u | 2
Cc1ccc(COC(=O)CN2C(=O)NC3(CCCCC3C)C2=O)cc1 (stereo not drawn) | 4% | 28% | -464% | -20% | 0% | -5
COc1cc2[nH]c3c(=O)n4c(nc3c2cc1OC)SCCC4 | u | -13% | u | u | u | -61*
NC(=O)CC(NC(=O)c1ccc(Br)cc1)c1ccc(N2CCC(Br)CC2)c([N+](=O)[O-])c1 (stereo not drawn) | 18µM* | u | 24% | 12µM* | 0% | -26
Cc1ccc(/C(=C\CN2CCCC2)c2cccc(/C=C/C(=O)O)n2)cc1 | -6% | x | x | -7% | x | x

Screening data as filed in PubChem BioAssay.
